# PubChem BioAssay (NCATS)
# Results filed as inconclusive are left out. Activity calls are given as the source filed them. Calls follow the shape of the dose curve; as a rule, active = well fitted inhibition curve with a large enough effect; inconclusive = small, poorly fitted or top-dose-only effect; inactive = flat fitted curve, though single readings scatter.
# Molecular target: Calcium and integrin-binding protein 1 (Homo sapiens) (UniProt Q99828)
# Assay: Primary qHTS for Identification of Calcium Integrin Binding Protein 1 (CIB1) Competitor (AID 1508620);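 also: GST tagged CIB1 binding a fluorescein labelled alphaIIb integrin peptide tracer; top concentration of the series differs between compounds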
# Conditions: CIB1-GST / FITC-alphaIIb peptide fluorescence polarization; series mostly up to 114 µM; activity change, negative = inhibition: at the top concentration
# Description: Assay Provider: Ulhas P. Naik, PhD Sidney Kimmel Medical College Thomas Jefferson University, Philadelphia, PA Primary function of platelets is to maintain hemostasis. At the site of vascular injury, platelets adhere to adhesive proteins such as collagen and von Willebrand factor. Adherent platelets are activated and generate soluble platelet agonists such as thrombin, ADP and thromboxane A2. Following exposure of circulating platelets to these agonists, results in platelet shape change, granule secretion and activation of platelet integrin alphaIIb-beta3. Ligand binding to activated integrin alphaIIb-beta3 triggers outside-in signaling, leading to platelet aggregation, stabilization of platelet plug, and clot retraction. Upon atherosclerotic plaque rupture also causes platelet plug formation, which underlies a number of cardiovascular diseases such as myocardial infraction and stroke. A number of anti-platelet drugs such as aspirin, clopidogrel, prasugrel, vorapaxar, and eptifibatide are currently available to prevent the thrombotic complications. However, these anti-platelet agents have several limitations including inherent variability in individual responses, developing resistance, and serious bleeding side effects. For these reasons they are not suitable for long-term protection. Based on the experiences with current anti-platelet drugs, it appears that the most useful therapeutic approach is to intersect the secondary responses such as integrin outside-in signaling or recruitment of platelets by TxA2 and secreted ADP. Compounds, which can largely preserve the primary hemostatic function of platelets but inhibit secondary response will be most desired therapeutic agents for treatment of cardiovascular disease. CIB1 is a calcium integrin binding protein, which specifically interact with the alphaIIb subunit of integrin alphaIIb-beta3. Binding of CIB1 to alphaIIb regulates the outside-in signaling in platelets, which is needed for thrombus stabilization and thrombus growth. […] Therefore, we propose that discovery of a small molecule that can prevent the association of CIB1 and alphaIIb-beta3 will be a potential anti-platelet agent that can block the thrombus formation without undue effect on hemostasis. Reference: [1] Naik MU, Nigam A, Manrai P, et al. CIB1 deficiency results in impaired thrombosis: the potential role of CIB1 in outside-in signaling through integrin alpha IIb beta 3. J Thromb Haemost.
# PROTOCOL TABLES SEQUENCE No. (1, 2, 3, etc.); […] (e.g., Cells, Incubation, Reagent, etc.); VALUE and DESCRIPTION. 1; Reagent; 3 uL; Protein or buffer (4/3x) 2; Compound; 46 nL; Control inhibitor / compound library 3; Time; 15 min; Room temperature incubation 4; Reagent; 1 uL; Fluorescent labeled peptide (4x) 5; Time; 1000 rpm; Centrifuge 6; Time; 15 min; Room temperature incubation 7; Detection; Ex 480/ Em 540; ViewLux Fluorescence Read NOTES (numbers refer to sequence above) 1; Protein Mixture: C1B1-GST (final concentrations of 1 uM). […] 3; Room temperature incubation. 4; Fluorescent Labeled Peptide: FITC-aIIb (final concentration of 100 nM). Sequence of alphaIIb peptide: Acetyl-[…]-FITC (purity is 95.83%). 5; Centrifuge 1000 rpm (164 g) for 15 seconds. 6; Room temperature incubation. 7; ViewLux Fluorescent Polization Read: excitation = 480(20) / emission = 540(25) S and P; FITC Dichroic mirror.
# % is scaled to controls: 0 for no effect and ±100 for the full control effect.
# Sequence of Calcium and integrin-binding protein 1 (Homo sapiens) (Q99828 whole entry, looked up): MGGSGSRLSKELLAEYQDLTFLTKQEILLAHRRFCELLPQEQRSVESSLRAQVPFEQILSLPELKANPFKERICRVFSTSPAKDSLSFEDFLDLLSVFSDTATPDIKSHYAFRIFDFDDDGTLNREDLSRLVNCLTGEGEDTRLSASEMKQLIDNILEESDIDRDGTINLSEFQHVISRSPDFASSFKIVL
SMILES,"activity change, negative = inhibition",Potency
CCc1nn(CCCN2CCN(c3cccc(Cl)c3)CC2)c(=O)n1CCOc1ccccc1,-3.31% (inactive),
O=C(O)C1(C(=O)O)CCC1.[NH2-].[NH2-].[Pt+2],-2.68% (inactive),
OCc1ccccn1,-6.13% (inactive),
O=S(c1cc(Cl)cc(Cl)c1O)c1cc(Cl)cc(Cl)c1O,4.56% (inactive),
O[C@@H](c1cc(C(F)(F)F)nc2c(C(F)(F)F)cccc12)[C@H]1CCCCN1,-4.63% (inactive),
C/C=C/C=N/NC(=O)c1ccncc1,-2.17% (inactive),
Cc1cccc(C)c1NC(=O)CN1CCCCCC1,0.676% (inactive),
CC(=O)Oc1ccc(C)cc1,-1.72% (inactive),
O=C1[C@H](CC[C@H](O)c2ccc(F)cc2)[C@@H](c2ccc(O)cc2)N1c1ccc(F)cc1,,inactive
CCOC(=O)C(C#N)=C(c1ccccc1)c1ccccc1,-0.311% (inactive),
CCOc1ccccc1OCCN[C@H](C)Cc1ccc(OC)c(S(N)(=O)=O)c1,-2.2% (inactive),
O=c1[nH]c(=O)n([C@H]2C[C@H](O)[C@@H](CO)O2)cc1F,4.91% (inactive),
Cc1cn([C@H]2C[C@H](F)[C@@H](CO)O2)c(=O)[nH]c1=O,-5.02% (inactive),
CNCCCCOc1ccccc1Cc1ccccc1,1.87% (inactive),
CCOc1cc(OCC)c(C(=O)CCC(=O)O)cc1OCC,-5.66% (inactive),
C[N+]1(CC2COC(c3ccccc3)(C3CCCCC3)O2)CCCCC1 (stereo not given),6.83% (inactive),
CC(C)Cn1cnc2c1c(=O)n(C)c(=O)n2C,-0.559% (inactive),
CC(C)(Cc1c[nH]c2ccccc12)NCC(O)COc1ccccc1C#N (stereo not given),-5.02% (inactive),
CCCCC(CC)CN1CN(CC(CC)CCCC)CC(C)(N)C1 (stereo not given),4.29% (inactive),
CCc1cc(Cl)c(OC)c(C(=O)NC[C@@H]2CCCN2CC)c1O,4.97% (inactive),

SMILES,"activity change, negative = inhibition",Potency
OC(C#CCN1CCCC1)(c1ccccc1)c1ccccc1,-0.584% (inactive),
OC[C@H]1O[C@@H]2O[C@H]3[C@H](O)[C@@H](O)[C@@H](O[C@H]4[C@H](O)[C@@H](O)[C@@H](O[C@H]5[C@H](O)[C@@H](O)[C@@H](O[C@H]6[C@H](O)[C@@H](O)[C@@H](O[C@H]7[C@H](O)[C@@H](O)[C@@H](O[C@H]8[C@H](O)[C@@H](O)[C@@H](O[C@H]1[C@H](O)[C@H]2O)O[C@@H]8CO)O[C@@H]7CO)O[C@@H]6CO)O[C@@H]5CO)O[C@@H]4CO)O[C@@H]3CO,-6.2% (inactive),
Cc1cc2c(OCC(CNC(C)(C)C)OC(=O)c3ccccc3)cccc2[nH]1 (stereo not given),-3.19% (inactive),
Nc1ccc(S(=O)(=O)Nc2cnc3ccccc3n2)cc1,-1.92% (inactive),
FC(F)(F)C(F)(F)C(F)(F)C(F)(F)C(F)(F)C(F)(F)C(F)(F)C(F)(F)Br,5.78% (inactive),
CCN(CC)CCOC(=O)C1(c2ccccc2)CCCC1,2.63% (inactive),
O=C(CCN1CCN2CCCC2C1)N1c2ccccc2Sc2ccc(Cl)cc21 (stereo not given),5.81% [at 57.7 µM] (inactive),
CN(CCCN1c2ccccc2CCc2ccccc21)CC(=O)c1ccc(Cl)cc1,-6.66% (inactive),
CC1(COc2ccc(CC3SC(=O)NC3=O)cc2)CCCCC1 (stereo not given),-5.9% (inactive),
Nc1ccc(C(=O)NCC(=O)O)cc1,2.53% (inactive),
CCCCCCCCOc1ccc(C(=O)c2ccccc2)c(O)c1,-0.499% (inactive),
NS(=O)(=O)c1ccc(Cl)c(S(N)(=O)=O)c1,3.01% (inactive),
CNCCc1ccccn1,-2.91% (inactive),
O=C(Nc1cccc(C2=NCCN2)c1)Nc1cccc(C2=NCCN2)c1,2.37% [at 57.7 µM] (inactive),
NC(=O)c1ccccc1O,2.9% (inactive),
NCCNC(=O)c1ccc(Cl)cn1,-3.47% (inactive),
N#C/C(=C1\SCC(c2ccccc2Cl)S1)n1ccnc1 (stereo not given),2.89% (inactive),
CCN(CC)CCNc1ccc(CO)c2sc3ccccc3c(=O)c12,-16.8% (inactive),
C#C[C@]1(O)CC[C@H]2[C@@H]3CCc4cc(OC)ccc4[C@H]3CC[C@@]21C,1.71% (inactive),
CC(C)Nc1cccnc1N1CCN(C(=O)c2cc3cc(NS(C)(=O)=O)ccc3[nH]2)CC1,-4.12% (inactive),
